In article PMC7862700, “An all-to-all approach to the identification of sequence-specific readers for epigenetic DNA modifications on cytosine” one finds binding signal data, which are given here for one sequence.

Common to all, as to assay: DAPPL (digital affinity profiling via proximity ligation, sequencing); 10 mM Tris-HCl pH 7.5, 50 mM NaCl, 1 mM DTT, 4% glycerol, room temperature, 30 min; GST-TFs on glutathione beads, 16-mer random dsDNA library, 0.1% formaldehyde crosslink after washing; high values mean tight binding
Details in all cases: protein: recombinant; tags: N-terminal GST; dsDNA, one strand shown

The target in one assay is T1, FLI1 (Homo sapiens, UniProt Q01543 1-452).
T1 sequence: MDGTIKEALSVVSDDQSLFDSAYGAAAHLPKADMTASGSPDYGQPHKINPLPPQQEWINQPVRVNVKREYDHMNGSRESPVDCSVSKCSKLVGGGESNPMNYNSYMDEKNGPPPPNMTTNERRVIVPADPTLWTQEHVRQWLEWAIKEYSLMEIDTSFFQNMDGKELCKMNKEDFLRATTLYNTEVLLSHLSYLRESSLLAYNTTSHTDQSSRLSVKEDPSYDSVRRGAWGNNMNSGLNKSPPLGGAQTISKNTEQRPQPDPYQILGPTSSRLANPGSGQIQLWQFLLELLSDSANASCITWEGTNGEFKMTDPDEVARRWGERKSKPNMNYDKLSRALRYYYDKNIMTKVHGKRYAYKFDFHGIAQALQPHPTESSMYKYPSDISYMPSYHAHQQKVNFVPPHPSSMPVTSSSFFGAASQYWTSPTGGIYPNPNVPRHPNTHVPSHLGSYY
In short, it runs like this:
(§1)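 Each value of binding signal is a hexamer's read frequency for a factor divided by the same hexamer's frequency in the tag-only sample. Barcoded, bead-captured GST fusions of human transcription factors made in yeast were pooled with that sample and incubated with 200 nmole of a random double-stranded 16-mer DNA library in Tris/NaCl/DTT/glycerol buffer at room temperature for 30 min. Washing, 0.1% formaldehyde crosslinking, proximity ligation, PCR and Illumina NextSeq500 sequencing followed.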

The target of a further assay is T2, ELK1 (Homo sapiens, UniProt P19419 1-428).
T2 sequence: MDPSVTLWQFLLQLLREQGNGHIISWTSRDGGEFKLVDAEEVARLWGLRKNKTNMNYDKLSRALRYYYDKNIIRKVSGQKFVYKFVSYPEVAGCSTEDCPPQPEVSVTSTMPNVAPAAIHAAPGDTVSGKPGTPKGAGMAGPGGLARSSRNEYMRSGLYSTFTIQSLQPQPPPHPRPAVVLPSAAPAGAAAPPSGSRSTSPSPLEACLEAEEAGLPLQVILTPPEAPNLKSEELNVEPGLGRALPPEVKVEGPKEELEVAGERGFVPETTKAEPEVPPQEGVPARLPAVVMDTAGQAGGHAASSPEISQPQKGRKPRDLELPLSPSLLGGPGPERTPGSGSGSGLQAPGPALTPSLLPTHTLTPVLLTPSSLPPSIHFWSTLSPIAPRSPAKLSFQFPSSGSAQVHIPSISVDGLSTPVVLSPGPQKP
In short, it runs like this: as §1

A further assay deals with T3, GABPA (Homo sapiens, UniProt Q06546 1-454).
T3 sequence: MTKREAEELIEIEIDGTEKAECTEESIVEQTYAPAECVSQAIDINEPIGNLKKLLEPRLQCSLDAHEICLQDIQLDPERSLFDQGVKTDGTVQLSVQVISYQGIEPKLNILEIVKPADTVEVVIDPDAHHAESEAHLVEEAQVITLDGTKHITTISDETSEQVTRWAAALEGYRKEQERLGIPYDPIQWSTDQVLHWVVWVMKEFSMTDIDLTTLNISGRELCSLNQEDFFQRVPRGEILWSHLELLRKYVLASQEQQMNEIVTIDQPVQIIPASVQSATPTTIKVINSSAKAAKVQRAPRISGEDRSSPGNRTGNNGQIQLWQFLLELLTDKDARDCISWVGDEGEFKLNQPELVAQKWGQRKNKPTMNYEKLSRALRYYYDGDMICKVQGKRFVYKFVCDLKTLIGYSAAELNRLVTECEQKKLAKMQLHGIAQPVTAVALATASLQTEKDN
In short, it runs like this: as §1

A further assay concerns the target ELF1 (Homo sapiens, UniProt P32519 1-619). In outline: as §1
For another assay, the target named is T4, EHF (Homo sapiens, UniProt Q9NZC4 1-300).
T4 sequence: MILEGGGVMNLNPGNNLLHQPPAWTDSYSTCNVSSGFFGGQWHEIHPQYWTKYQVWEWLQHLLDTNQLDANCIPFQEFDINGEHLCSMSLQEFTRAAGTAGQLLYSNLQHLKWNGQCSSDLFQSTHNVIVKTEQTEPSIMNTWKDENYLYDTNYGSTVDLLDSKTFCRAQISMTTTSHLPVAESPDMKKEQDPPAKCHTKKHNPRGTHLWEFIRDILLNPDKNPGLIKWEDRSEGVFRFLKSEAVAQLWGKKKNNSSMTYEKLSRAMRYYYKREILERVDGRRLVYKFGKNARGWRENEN
In outline: as §1

The next assay addresses SPI1 (Homo sapiens, UniProt P17947 1-270). In outline: as §1
For another assay, the target named is SPIB (Homo sapiens, UniProt Q01892 1-262). In outline: as §1
Sequence of SPIB (Q01892 whole entry): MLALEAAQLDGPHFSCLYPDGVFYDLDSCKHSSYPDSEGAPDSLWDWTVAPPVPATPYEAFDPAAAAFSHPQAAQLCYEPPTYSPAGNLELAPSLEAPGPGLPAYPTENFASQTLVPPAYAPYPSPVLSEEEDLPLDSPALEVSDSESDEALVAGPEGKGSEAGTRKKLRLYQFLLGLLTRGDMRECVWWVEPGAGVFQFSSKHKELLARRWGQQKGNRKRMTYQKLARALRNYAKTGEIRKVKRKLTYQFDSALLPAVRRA
The next assay addresses T5, ELK3 (Homo sapiens, UniProt P41970 1-407).
T5 sequence: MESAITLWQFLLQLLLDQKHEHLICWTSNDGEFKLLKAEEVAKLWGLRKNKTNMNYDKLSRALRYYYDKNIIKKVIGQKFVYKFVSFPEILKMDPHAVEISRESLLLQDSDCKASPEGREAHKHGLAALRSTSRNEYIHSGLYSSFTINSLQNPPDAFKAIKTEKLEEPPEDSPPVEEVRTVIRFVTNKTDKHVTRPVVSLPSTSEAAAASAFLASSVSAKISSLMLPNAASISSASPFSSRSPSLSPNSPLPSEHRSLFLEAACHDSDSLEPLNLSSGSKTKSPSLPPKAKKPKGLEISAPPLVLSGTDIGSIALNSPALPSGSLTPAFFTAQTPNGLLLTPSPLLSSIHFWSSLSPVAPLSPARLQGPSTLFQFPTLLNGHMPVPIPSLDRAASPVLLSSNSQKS
In outline: as §1

A further assay deals with T6, SPIC (Homo sapiens, UniProt Q8N5J4 1-248).
T6 sequence: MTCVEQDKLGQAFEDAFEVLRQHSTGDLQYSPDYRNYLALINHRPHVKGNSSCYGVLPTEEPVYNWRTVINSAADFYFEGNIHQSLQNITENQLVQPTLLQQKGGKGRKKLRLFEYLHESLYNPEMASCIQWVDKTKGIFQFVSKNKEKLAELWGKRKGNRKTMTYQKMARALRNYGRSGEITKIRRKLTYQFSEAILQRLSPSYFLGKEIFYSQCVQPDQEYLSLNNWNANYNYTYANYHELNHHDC
In short, it runs like this: as §1

A further assay has as its target ELF4 (Homo sapiens, UniProt Q99607 1-663). In short, it runs like this: as §1

Sequence of ELF1 (P32519 whole entry): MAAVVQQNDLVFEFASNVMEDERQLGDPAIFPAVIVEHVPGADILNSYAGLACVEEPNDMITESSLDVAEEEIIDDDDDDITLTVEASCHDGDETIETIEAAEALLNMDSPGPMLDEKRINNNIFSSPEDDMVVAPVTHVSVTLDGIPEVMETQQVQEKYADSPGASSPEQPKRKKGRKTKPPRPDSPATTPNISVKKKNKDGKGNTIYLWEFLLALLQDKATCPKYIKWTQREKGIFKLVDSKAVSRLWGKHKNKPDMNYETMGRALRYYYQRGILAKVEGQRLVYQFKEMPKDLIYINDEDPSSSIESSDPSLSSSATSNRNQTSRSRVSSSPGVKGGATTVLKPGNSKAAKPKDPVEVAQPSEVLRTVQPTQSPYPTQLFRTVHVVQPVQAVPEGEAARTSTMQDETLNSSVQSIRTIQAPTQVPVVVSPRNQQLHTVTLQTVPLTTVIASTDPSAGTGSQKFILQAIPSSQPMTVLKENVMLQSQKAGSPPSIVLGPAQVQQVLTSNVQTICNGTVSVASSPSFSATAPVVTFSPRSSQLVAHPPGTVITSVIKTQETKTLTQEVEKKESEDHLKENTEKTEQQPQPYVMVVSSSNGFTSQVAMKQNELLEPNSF
Sequence of ELF4 (Q99607 whole entry): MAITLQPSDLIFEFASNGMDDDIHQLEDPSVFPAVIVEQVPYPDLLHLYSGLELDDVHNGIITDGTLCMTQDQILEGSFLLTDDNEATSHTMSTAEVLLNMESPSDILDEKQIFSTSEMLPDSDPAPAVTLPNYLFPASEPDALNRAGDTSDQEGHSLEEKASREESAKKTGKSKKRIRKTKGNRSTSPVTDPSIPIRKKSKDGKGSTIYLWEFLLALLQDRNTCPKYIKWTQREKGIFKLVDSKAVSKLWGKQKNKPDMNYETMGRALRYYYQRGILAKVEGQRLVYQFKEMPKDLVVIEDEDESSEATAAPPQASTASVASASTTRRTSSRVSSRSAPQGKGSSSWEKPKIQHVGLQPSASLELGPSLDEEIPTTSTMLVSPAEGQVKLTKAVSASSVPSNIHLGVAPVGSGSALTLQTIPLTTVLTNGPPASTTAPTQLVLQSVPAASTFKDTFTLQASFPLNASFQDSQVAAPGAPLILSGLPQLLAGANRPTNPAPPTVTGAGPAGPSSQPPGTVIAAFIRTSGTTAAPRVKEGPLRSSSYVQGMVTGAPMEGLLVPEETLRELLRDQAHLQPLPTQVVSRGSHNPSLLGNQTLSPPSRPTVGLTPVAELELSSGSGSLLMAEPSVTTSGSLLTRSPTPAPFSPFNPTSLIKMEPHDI

As to GTTTGC, the binding signal in the assay with FLI1 is 1.06 fold enrichment (6-mer frequency, TF over GST control); with ELK1, 1.11 fold enrichment (6-mer frequency, TF over GST control); with GABPA, 1.04 fold enrichment (6-mer frequency, TF over GST control); in the assay with ELF1, 1.02 fold enrichment (6-mer frequency, TF over GST control); with EHF it was 1.11 fold enrichment (6-mer frequency, TF over GST control); in the assay with SPI1, 1.03 fold enrichment (6-mer frequency, TF over GST control). Also, the binding signal with SPIB was 1.07 fold enrichment (6-mer frequency, TF over GST control); in the assay with ELK3, 1.12 fold enrichment (6-mer frequency, TF over GST control); in the assay with SPIC it was 1.2 fold enrichment (6-mer frequency, TF over GST control); with ELF4, 1.15 fold enrichment (6-mer frequency, TF over GST control).
